LDHA block = qHTS assay for inhibitors of human lactate dehydrogenase. activity change, % (values are at about 110 or 230 µM). L-lactate dehydrogenase A chain (Homo sapiens), P00338. purified LDHA, NADH/diaphorase-resazurin fluorescence; active compounds read low. actives 0.15% (n = 480,000); in the data active means activity change below about -30%; inconclusive means mostly about -25% to -30%;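 further: plate controls were DMSO wells for no effect and wells without enzyme for full effect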
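LDH5 2 nM; NADH 0.06 mM, pyruvate 0.2 mM; 200 mM Tris pH 7.4, EDTA, Tween-20; 5 min RT. Detection: diaphorase 0.133 mg/mL + resazurin 37 µM, fluorescence ex540/em590 at 0 and 20 min; normalized to enzyme-free and DMSO wells.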
A549 viability = Nrf2 qHTS screen for inhibitors: counterscreen for cytotoxicity; A549 ARE-Fluc cells, CellTiter-Fluor viability, 18-24 h; Potency, µM (highest dose often 46 µM), without a hit: top-dose activity change, negative = cytotoxicity, actives largely listed as inhibitors; actives 0.16% (n = 390,000); further: potency means the concentration at half of the fitted maximal effect; on the % scale 0 is the no-effect control and ±100 the full control effect
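A549 ARE-Fluc cells in 5% FBS OPTI-MEM, 5000 cells/well, rested 2 h then exposed to compounds in concentration-response for 18-24 h at 37 °C. Viability by CellTiter-Fluor fluorescence (Ex 405/Em 525) after 30 min; luciferase luminescence (BugLite, 15 min, RT) read afterwards.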
Nrf2 inh = Nrf2 qHTS screen for inhibitors. A549 ARE-Fluc reporter, luciferase luminescence, 18-24 h. Potency, µM (top dose mostly 46 µM), inactives show top-dose activity change, negative = inhibition, hits mostly inhibitors. actives 2.1% (n = 360,000); further: potency means the concentration at half of the fitted maximal effect; on the % scale 0 is the no-effect control and ±100 the full control effect; nearly all actives have a fitted effect of over 60% in size
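Nrf2 function is reported as luminescence of an ARE-controlled luciferase in A549 cells. Compounds were tested at several concentrations, and a CellTiter-Fluor read on the same wells flagged cytotoxicity.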
IDH1 R132H inh = qHTS for Inhibitors of mutant isocitrate dehydrogenase 1 (IDH1): qHTS; Isocitrate dehydrogenase [NADP] cytoplasmic (Homo sapiens), O75874; IDH1-R132H enzyme, NADPH consumption, diaphorase/resazurin fluorescence; Potency, µM (top dose mostly 76.6 µM), for inactives: at the highest dose activity change, negative = inhibition, most hits filed as inhibitors; actives 0.093% (n = 390,000); further: potency means the concentration at half of the fitted maximal effect; on the % scale 0 is the no-effect control and ±100 the full control effect; nearly all actives have a fitted effect of over 65% in size
Target sequence (O75874 whole entry R132H, stated change not applied): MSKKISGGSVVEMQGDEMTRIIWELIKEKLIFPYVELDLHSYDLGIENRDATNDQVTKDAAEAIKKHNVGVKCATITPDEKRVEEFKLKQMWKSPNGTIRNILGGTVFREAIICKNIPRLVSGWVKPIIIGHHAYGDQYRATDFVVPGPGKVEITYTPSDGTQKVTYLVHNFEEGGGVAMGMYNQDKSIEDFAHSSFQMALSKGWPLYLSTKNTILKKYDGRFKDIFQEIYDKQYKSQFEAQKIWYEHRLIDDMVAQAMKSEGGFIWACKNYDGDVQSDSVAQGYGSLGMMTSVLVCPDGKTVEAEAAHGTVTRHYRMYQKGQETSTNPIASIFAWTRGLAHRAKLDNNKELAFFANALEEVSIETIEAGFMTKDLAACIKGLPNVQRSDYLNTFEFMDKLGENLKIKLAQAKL
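IDH1-R132H (0.5 ug/mL) preincubated 30 min with compound, then NADPH (0.016 mM) and alpha-KG (2 mM) added; 80 min at RT, pH 7.5. Remaining NADPH coupled via diaphorase/resazurin to fluorescence (540/590 nm); concentration-response curves normalized to no-enzyme control.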
Nrf2 activator = qHTS of Nrf2 Activators. AREc32 ARE-luciferase reporter (MCF7-derived line), luminescence, 24 h. Potency, µM (top dose mostly 46.1 µM), for inactives: at the top dose activation, actives largely listed as activators. actives 0.31% (n = 410,000); further: potency means the concentration at half of the fitted maximal effect; % of control where 0% means no effect; nearly all actives have a fitted effect of over 65% in size
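AREc32 cells carrying an ARE-driven firefly luciferase reporter were seeded at 1000 cells/well in OPTI-MEM with 5% FBS, then exposed to compound for 24 hr at 37 deg C. Luminescence was read with Steady-Glo after 30 min at RT.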
12-LOX inh = Primary qHTS assay for inhibitors of human arachidonate 12S-lipoxygenase (ALOX12): Round 2. Polyunsaturated fatty acid lipoxygenase ALOX12 (Homo sapiens), P18054. purified 12hLO, xylenol orange hydroperoxide absorbance. Potency, µM (titrated, usually from 108 µM), for the others: at the highest dose activity change, negative = inhibition, usual class: inhibitors. actives 1.1% (n = 580,000). AID 1671190, 2021; further: potency means the concentration at half of the fitted maximal effect; on the % scale 0 is the no-effect control and ±100 the full control effect
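Purified human 12hLO (150 nM final) in 25 mM Hepes, 0.01% Triton X-100, pH 7.0 was preincubated 15 min at room temperature with compound. Then 40 uM arachidonic acid was added, 30 min. Hydroperoxide was read by Fe-XO absorbance ratio 573/405 nm.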
Numbers without * were called inactive; ? = inconclusive; · = no result given; ! = not confirmed by another sample; [ ] = dose if it differs, or a comment. Hits are enriched below; roughly 2.7% of the tested compounds scored in any of these assays. Unless noted, the call rests on the fitted dose curve; in most records, active means well fitted curve in the direction sought with a large enough effect; inconclusive means small, poorly fitted or top-dose-only effect, or another doubt; inactive means no such curve, though single readings can be large; an effect the other way counts as inactive or inconclusive.

SMILES	LDHA block	A549 viability	Nrf2 inh	IDH1 R132H inh	Nrf2 activator	12-LOX inh
C[C@]12c3[nH]c4ccccc4c3CCN1C(=O)C(CC(=O)NCC13CC4CC(CC(C4)C1)C3)C[C@@H]2C(=O)N1CCCCC1 (stereo not given in full)	1	-13%	16µM*	-6%	-1%	-28%
Cc1cc(C)c(/C=C/C(=O)O)cc1C	3	·	·	·	·	16%
NS(=O)(=O)c1ccc(CCNC(=O)c2cc(=O)c3ccccc3o2)cc1	-11	·	·	·	·	-1%
O=c1[nH]c(=S)[nH]c2c1C(c1ccc(Br)cc1)c1c([nH]c(=S)[nH]c1=O)O2	-77*	-6%	-21%	0%	0%	5µM*
Cc1cccc(CNc2ccnc(-c3ccoc3)n2)c1	·	·	·	·	·	20µM*
CC(OC(=O)c1ccc(O)cc1)C(=O)Nc1ccccc1OC(F)F (stereo not given)	9	·	·	·	·	11%
N#Cc1c(Nc2ccccc2)ccnc1NCc1ccccc1	11	·	·	·	·	8%
Clc1ccc2nc(-c3ccco3)c(Cc3ccccc3)n2c1	0	·	·	·	10µM*	18µM*
COc1ccc(CC(=O)NC(C)C2CC3CCC2C3)cc1OC (stereo not given)	3	·	·	·	·	-6%
Cc1cccc(NC(=O)c2sc3nc4c(cc3c2N)CN(C(C)C)CC4)c1	0	-14%	16µM*	0%	4%	?
COc1cccc(/C=C/c2nc3c(ccc4ccccc43)s2)c1OC	-10	·	·	·	·	-5%
Cc1ccc(S(=O)(=O)NCCc2cccc(Cl)c2)cc1	2	·	·	·	·	-10%
CC(=O)Nc1ccc(NC(=O)c2csc(NCCC(C)C)n2)cc1	-2	·	·	·	·	33%
COc1ccc(OC)c(CCNC(=O)Cn2nc(C)c3c(C)n(-c4ccc(C)cc4)nc3c2=O)c1	-17	-15%	10µM*	-13%	2%	?
Cn1c(/C=C/c2ccccc2)nc2ccccc2c1=O	0	1%	?	9%	11µM*	-1%
O=[N+]([O-])c1cccc(C=NNc2ccccc2)c1	-2	0%	-10%	7%	21%	45µM*
COC(=O)c1ccc(Oc2coc3cc(OC(=O)c4ccccc4Br)ccc3c2=O)cc1	-9	·	·	·	·	?
CCC(C(=O)NCc1ccccc1OC)N1C(=O)CCn2nc(C)cc21 (stereo not given)	8	·	·	·	·	1%
CCCCOc1cccc(C2C(C(=O)c3ccc(C)o3)=C(O)C(=O)N2c2nnc(C)s2)c1 (stereo not given)	4	-20%	?	-3%	5%	?
CCOC(=O)C1CCN(c2ncnc3c2cnn3-c2ccccc2)CC1	-8	-4%	-11%	10%	0%	-7%
CC(C)C(NC(=O)c1ccccc1Cl)c1nnc(SCC(=O)c2ccccc2)n1C (stereo not given)	-3	·	·	·	·	85%
CCC(C)Nc1ccc(NC(C)CC)cc1 (stereo not given)	5	0.15µM*	0.073µM*	6%	-3%	·
O=C(Nc1ccc(N2CCOCC2)c(S(=O)(=O)Nc2ccccc2Cl)c1)c1ccc(=O)[nH]n1	1	0%	-20%	?	1%	-7%
Cc1cccc(CCNC(=O)CCc2c(C)nc3c(c(C)nn3-c3ccccc3)c2C)c1	1	-18%	23µM*	-13%	0%	-23%
COc1ccc(C(=O)N2CCC3(CC2)NC(=O)N(c2cccc(Cl)c2)N3)cc1	·	·	·	·	·	1.8µM*
SMILES	LDHA block	A549 viability	Nrf2 inh	IDH1 R132H inh	Nrf2 activator	12-LOX inh
Cc1nc(CCNC(=O)C2CNCCO2)sc1C (stereo not given)	·	·	·	·	·	8.9µM*
COC(=O)c1ccc(CSc2ccc3nnc(-c4cccc(F)c4)n3n2)o1	-4	-3%	?	6%	4%	28µM*
CC(C)c1ccc(NC(=S)NNC(=O)C(N)=O)cc1	-3	·	·	·	·	?
c1cnc(N2CCN(Cc3ccc4c(c3)OCO4)CC2)nc1	0	-3%	6%	-9%	0%	22µM*!
Cc1cc(C(=O)NC(C2CC2)C2CC2)c2c(Br)cccc2n1	6	·	·	·	·	-19%
Cc1nn(C)c(C)c1CNC(=O)c1cc2n(n1)C(C(F)(F)F)CC(c1cccs1)N2 (stereo not given)	-4	-7%	18µM*	4%	0%	0%
O=C(NC1CCCc2ccccc21)c1csc2c1CCCCC2 (stereo not given)	3	·	·	·	·	-9%
CCN1C(=O)N[C@@H](c2ccc(Br)cc2)C(C(C)=O)=C1C	-4	6%	-18%	20%	0%	6%
O=C1/C(=C/c2ccccc2Cl)SC(=S)N1CCCC(=O)N(CCO)c1ccccc1	3	-12%	16µM*	-20%	4%	?
COc1ccc(C(C)=O)cc1CO/N=C/c1ccccc1Cl	4	·	·	·	·	0%
O=[N+]([O-])c1cccc(NS(=O)(=O)c2ccccc2[N+](=O)[O-])c1	7	·	·	·	·	?
CCC(C)NC(=O)Nc1ccc(Br)cc1 (stereo not given)	1	6%	?	1%	5%	0%
CC1=C[C@@H](CN2CCC[C@H]2CO)[C@H](C(C)C)C[C@H]1Cc1nnc(-c2ccc(N(C)C)cc2)o1	·	·	·	·	·	107%
CSc1ccc(NC(=O)C(C)N2CCN(C)CC2)cc1 (stereo not given)	-35*	1%	10%	12%	0%	?
O=C(CCSc1nnc(-c2ccncc2)o1)Nc1cccc(Cl)c1	-4	-4%	21µM*	9%	3%	-9%
COc1cc2c(c(OC)c1OC)-c1ccc(SC)c(=O)cc1C(NC(=O)c1ccccc1)CC2 (stereo not given)	-4	18µM*	?	-2%	7%	-20%
O=c1[nH]c(C2CCN(S(=O)(=O)c3cccc(Cl)c3)CC2)nc2c1nnn2Cc1ccccc1	4	?	15µM*	-4%	5%	-9%
COc1ccc(-n2ncc3c(=O)n(CC(=O)N4c5ccccc5CC4C)cnc32)cc1 (stereo not given)	-3	?	8.2µM*	-6%	0%	0%

From PubChem BioAssay
